Results filed as inconclusive are left out. A number with no mark means an inactive call. Calls of active or inactive are those of the source. The call rests on the fitted dose curve.
experiment: qHTS assay to identify small molecule antagonists of the estrogen receptor alpha (ER-alpha) signaling pathway using the BG1 cell line (AID 743080); conditions: BG1Luc4E2 ERE-luciferase antagonist mode, luminescence; series mostly up to 70.3 µM; activity change, negative = inhibition: at the top concentration;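 further: BG1 cells stimulated with 17beta-estradiol alongside compound; nearly all actives have a fitted effect of over 25% in size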
Excerpt: National Center for Advancing Translational Sciences [NCATS]
NIH Chemical Genomics Center [NCGC]
U.S. Environmental Protection Agency [EPA]
National Institutes of Environmental Health Sciences [NIEHS]
National Toxicology Program [NTP]
U.S. Food and Drug Administration [FDA]
Estrogen receptor (ER), a nuclear hormone receptor, plays an important role in development, metabolic homeostasis and reproduction. Endocrine disrupting chemicals (EDCs) and their interactions with steroid hormone receptors like ER causes disruption of normal endocrine function. Therefore, it is important to understand the effect of environmental chemicals on the ER signaling pathway. To identify ER antagonists, BG1-Luc-4E2 cell line (provided by Dr. Michael Denison from University of California) has been used to screen the Tox21 10K compound library. BG1Luc4E2 cell line endogenously expresses full-length ER-alpha and is stably transfected with a plasmid containing four estrogen responsive elements (ERE) upstream of a luciferase reporter gene.
Tox21 Assay Protocol Summary:
BG1-Luc-4E2 cells were cultured in phenol red free assay medium containing 10% charcoal stripped FBS for 5 days before the assay was performed. The cells were dispensed at 4,000 cells/4 uL of assay medium per well into white wall/solid-bottom 1536-well plates using a Multidrop Combi (ThermoFisher Scientific, Waltham, MA) dispenser. The assay plates were incubated at a 37C and 5% CO2 for 24 h, and then 23 nL of compounds dissolved in DMSO, positive controls or DMSO only was transferred to the assay plate using a Pintool station (Kalypsys, San Diego, CA), followed by addition of 1 uL of 17beta-estradiol in assay medium using a Flying Reagent Dispenser (Aurora Discovery, San Diego, CA). After the plates were incubated at 37 C and 5% CO2 for 21.5 h, 1 uL of CellTiter-Fluor reagent (Promega, Madison, WI) of measuring cytotoxicity was added using Flying Reagent Dispenser (FRD) to each well. The assay plates were incubated at 37 C and 5% CO2 for additional 30 min and the fluorescence intensity was quantified by a ViewLux plate reader (PerkinElmer, Shelton, CT). For measuring luciferase reporter gene activity, 4 uL of ONE-Glo reagent (Promega) was added to each plate using an FRD and luminescence was quantified by a ViewLux plate reader after 30 min incubation at room temperature.
On the % scale 0 is the no-effect control and ±100 the full control effect.

Row | Compound | activity change, negative = inhibition | Potency
1 | CN(C)CCN(C)C | -1.46% | –
2 | CCOP(=O)(CN(CCO)CCO)OCC | 7.06% | –
3 | CCOP(=S)(OCC)Oc1ccc(Cl)cc1Cl | 8.76% | –
4 | C[C@H](N)C(=O)c1ccccc1 | – | inactive
5 | CC(C)(C)c1cc(O)ccc1O | – | inactive
6 | CCN(CCO)CCn1c(Cc2ccccc2)nc2c1c(=O)n(C)c(=O)n2C | 0.773% | –
7 | OP(O)c1ccccc1 | -6.29% [at 95 µM] | –
8 | BrCC1CO1 (stereo not given) | 15.2% [at 95 µM] | –
9 | Cc1ccc2c(c1)C1CN(C)CCC1N2 (stereo not given) | -2.08% | –
10 | CCOC(=O)CCl | -9.17% | –
11 | NC1(c2ccccc2)CCCCC1 | 17.8% | –
12 | O=P(O)(O)CN(CP(=O)(O)O)CP(=O)(O)O | 4.4% [at 32.5 µM] | –
13 | CN(CCO)CCO | -22% [at 95 µM] | –
14 | O=C(CCl)NCO | 7.15% | –
15 | Cn1c(CCCC(=O)O)nc2cc(N(CCCl)CCCl)ccc21 | -1.7% | –
16 | CCOC(=O)CC(SP(=S)(OC)OC)C(=O)OCC (stereo not given) | – | inactive
17 | O=C(Cl)C(Cl)Cl | 1.16% | –
18 | C=C(Cl)CCl | -6.94% | –
19 | COc1cc(CCN)cc(OC)c1OC | -1.02% [at 95 µM] | –
20 | CCCC[N+](=O)[O-] | 4.32% | –

Row | Compound | activity change, negative = inhibition | Potency
21 | N[C@@H]1C[C@H]1c1ccccc1 | 4.21% | –
22 | CN1C(=O)COc2c(C(=O)NC3CN4CCC3CC4)cc(Cl)cc21 (stereo not given) | 20.8% | –
23 | CCCN1CCC[C@@H]2Cc3[nH]ncc3C[C@H]21 | -15.1% | –
24 | CNC(=O)Oc1ccccc1C(C)C | -1.57% | –
25 | CCN[C@@H](C)Cc1ccccc1 | -9.46% [at 95 µM] | –
26 | CC(=O)CN(CC(C)=O)N=O | 5.66% | –
27 | CC(O)CCl (stereo not given) | 0.48% | –
28 | N=C(N)[Se] | 0.531% [at 95 µM] | –
29 | O=C(O)c1c(Cl)ccc2cc(Cl)cnc12 | -4.7% | –
30 | CC[C@@H](CO)NC(=O)[C@@H]1C=C2c3cccc4[nH]cc(c34)C[C@H]2N(C)C1 | 4.89% | –
31 | C#CCOC(=O)/C=C(C)/C=C/CC(C)CCCC(C)C (stereo not given) | -4.63% | –
32 | COc1cccc(C=O)c1 | -0.263% | –
33 | O=C(Cl)c1ccccc1 | -0.287% [at 95 µM] | –
34 | CC[C@@H](CO)NC(=O)[C@@H]1C=C2c3cccc4c3c(cn4C)C[C@H]2N(C)C1 | 3.19% | –
35 | NCCOS(=O)(=O)O | 8.68% | –
36 | O=C1CC(=O)NC(=O)N1 | 0.788% | –
37 | Nc1c(Cl)c(F)nc(OCC(=O)O)c1Cl | 0.113% | –
38 | COc1ccc(C=O)cc1O | 11.1% [at 95 µM] | –
39 | O=C/C=C/c1ccco1 | 7.65% | –
40 | O=C(NC(O)C(Cl)(Cl)Cl)NC(O)C(Cl)(Cl)Cl (stereo not given) | 1.41% | –
